Screening data from PubChem BioAssay.
Tgondii IFNg – T. gondii growth inhibition with IFN-gamma, primary screen, cell-based; Toxoplasma gondii growth in IFN-gamma-treated host cells; stronger effect = lower value; activity change, negative = inhibition, % (no concentration beside the values); hit rate 3.8% among 69,000; in the data active = activity change below about -70%, passing the limit was not always enough;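 also: host cells are HeLa cells infected with Toxoplasma gondii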
Hits are given with their value; i = inactive; ! = a repeat was not active. This excerpt belongs to a sample that is enriched for hits.

SMILES | Tgondii IFNg
Cc1cccc(CN2C[C@@H]3CCCN(CC(=O)O)[C@@H]3C2)n1 | i
CCc1ccccc1NC(=O)c1c(O)c2cccnc2n(Cc2ccccc2)c1=O | -88
COc1ccccc1-c1ccc(N2C[C@@H]3C[C@@H](C2)c2cccc(=O)n2C3)nn1 | i
COCC(C)NC(=O)c1cc2cccnc2n(Cc2ccc(F)cc2)c1=O (stereo not given) | i
COc1ccc2c(c1)C1(CCN(C(=O)c3nn(C)c4ccccc34)CC1)CC2CC(=O)O (stereo not given) | -74
C[C@H]1CCC/C=C/[C@@H]2C[C@H](O)C[C@H]2[C@H](O)/C=C/C(=O)O1 | -77
O=C1NC[C@H](COc2cccnc2)[C@]12CCN(Cc1cccs1)C2 | i
c1ccc2c(c1)CN(Cc1ccncc1)CC1(CCOCC1)O2 | i
CCc1cnc(N2C[C@H]3CN(Cc4nccs4)C[C@H]3C2)nc1 | i
O=C(N[C@H]1CN2CCC1CC2)c1ccc(Cl)cc1 | i
CCN(CC)C(=O)N[C@H]1C=C2c3cccc4[nH]cc(c34)C[C@H]2N(C)C1 | i
O=C1NC(=O)C2(CC(C(=O)N3C[C@@H](c4ccccc4)[C@@H]4[C@H]3C3CCN4CC3)C2)N1 (stereo not given in full) | i
COc1cc2c(cc1OC)[C@@H]1C(=O)c3ccc4c(c3O[C@@H]1CO2)CC(C(C)C)O4 (stereo not given in full) | -82
O=C(Nc1cccc(F)c1)c1cc2cccnc2n(Cc2ccccc2)c1=O | i
CC(C)N1CCO[C@@H]2CN(Cc3nccs3)C[C@@H]21 | i
O=C(c1cc(F)ccc1F)C1CCCNC1 (stereo not given) | i
C[C@@H]1O[C@@H](O[C@H]2C[C@@H](O)[C@]3(CO)C4C(CC[C@]3(O)C2)[C@@]2(O)CC[C@H](C3=CC(=O)OC3)[C@@]2(C)C[C@H]4O)[C@H](O)[C@H](O)[C@H]1O (stereo not given in full) | -78
C[C@@]1(CO)[C@H](O)CC[C@@]2(C)[C@H]1CC[C@H]1C[C@@H]3C[C@@]12CC[C@]3(O)CO | -86
CC(C)CN1CC[C@H]2[C@@H]1CCN2Cc1nccs1 | i
O=C(O)C(=O)CBr | i
Cc1ccc(F)c(C2NCCc3[nH]cnc32)c1 (stereo not given) | i
O=C(NC1CCCCCC1)c1cc2cccnc2n(Cc2ccc(F)cc2)c1=O | i
COC1C(O)CC(OC2C(O)CC(OC3C(O)CC(OC4CCC5(C)C(CCC6[C@@H]5CC(O)C5(C)C(C7=CC(=O)OC7)CCC65O)C4)OC3C)OC2C)OC1C (stereo not given in full) | -77.0
CCCCCNC(=O)c1cc2cccnc2n(Cc2ccc(F)cc2)c1=O | i
C[C@]12CCC(=O)C=C1CCC1C2CC[C@@]2(C)C1CC[C@@H]2O (stereo not given in full) | -88
SMILES | Tgondii IFNg
CN(C)C(=O)Oc1cc(=O)n(C)c2ccccc12 | i
O=C(Nc1ccc(F)c(Cl)c1)c1cc2cccnc2n(Cc2ccc(F)cc2)c1=O | i
O=C(Cc1ccsc1)NC1CCN(CC2(c3ccc(Cl)cc3)CCC2)CC1 | i
C[C@]12CC[C@@H]3c4ccc(O)c(O)c4CC[C@H]3[C@@H]1CC[C@@H]2O | i
Cc1cccc(CN2CC[C@@H]3OCCN(S(=O)(=O)C4CC4)[C@@H]3C2)n1 | i
O=C([C@H]1CCCO1)N1CCCN2CCC[C@H]2C1 | i
Oc1cc(Cl)ccc1Oc1ccc(Cl)cc1Cl | -87
CN(C)[C@@H]1CCN(C(=O)Cc2ccccn2)[C@H]1Cc1ccncc1 | i
CC(CN1CCN(Cc2cccc(Cl)c2)CC1)C(F)(F)F (stereo not given) | i
c1cnc(NC2CC3(CCN(Cc4cccnc4)C3)C2)nc1 (stereo not given) | i
C#CC1(O)CCC2C3CCC4=CC(=O)CCC4(C)C3CCC21C (stereo not given) | i
O=c1[nH]ncc(N2CCOCC2)c1Cl | i
O=C(NCc1ccccc1Cl)c1c(O)c2cccnc2n(Cc2ccccc2)c1=O | -108
C[C@]1(O)CC[C@H]2[C@@H]3CCC4=CC(=O)CC[C@]4(C)[C@@]3(F)[C@@H](O)C[C@@]21C | i
COC(=O)CN1CN(c2ccccc2)C2(CCN(Cc3cccc4ccccc34)CC2)C1=O | i
O=C(c1ccc(-c2ccccc2)c(F)c1)C1CCCNC1 (stereo not given) | i
O=C(Nc1ccon1)c1cc2cccnc2n(Cc2ccccc2)c1=O | i
CC(=O)O[C@H]1C[C@H](O[C@H]2[C@@H](O)C[C@H](O[C@H]3[C@@H](O)C[C@H](O[C@H]4CC[C@@]5(C)C(CCC6C5C[C@@H](O)[C@]5(C)[C@@H](C7=CC(=O)OC7)CC[C@]65O)C4)O[C@@H]3C)O[C@@H]2C)O[C@H](C)[C@H]1O[C@@H]1O[C@H](CO)[C@@H](O)[C@H](O)[C@H]1O (stereo not given in full) | -73.3
Cc1[nH]c2c(C)cccc2c1CC(=O)N(CCN(C)C)Cc1ccc(F)cc1 | i
O=C(NC1CCCCC1)c1cc2cccnc2n(Cc2ccccc2)c1=O | i
O=C(NCCC1=CCCCC1)c1cc2cccnc2n(Cc2ccc(F)cc2)c1=O | i
CC(=O)Nc1cccc(NC(=O)c2cc3cccnc3n(Cc3ccccc3)c2=O)c1 | i
Cc1ccc(NC(=O)c2c(O)c3cccnc3n(Cc3ccccc3)c2=O)cc1F | i
CCS(=O)(=O)N1CCOC2(COCCN(Cc3ccncc3)C2)C1 (stereo not given) | i
O=C1N(c2ncccn2)c2ccccc2C12CCN(CC1CCOC1)CC2 (stereo not given) | i
SMILES | Tgondii IFNg
C=CCS(=O)(=O)N1CCN2CCNC(=O)C2C1 (stereo not given) | i
CO[C@H]1[C@H](O)[C@@H](O[C@H]2CC[C@]3(C=O)C4CC[C@]5(C)[C@@H](C6=CC(=O)OC6)CC[C@]5(O)C4CC[C@@H]3C2)O[C@@H](C)[C@@H]1O (stereo not given in full) | -83
COc1ccccc1NC(=O)c1c(O)c2cccnc2n(Cc2ccccc2)c1=O | i
Cc1nc(CN2C[C@@H]3CN(Cc4c(C)noc4C)C[C@@H]3C2)cs1 | i
NC(=S)N/N=C/c1coc2ccccc2c1=O.[Cl][Cu][Cl] | i
O=C(NCc1ccco1)c1cc2cccnc2n(Cc2ccccc2)c1=O | i
CN(C)c1ccc(NC(=O)c2cc3cccnc3n(Cc3ccc(F)cc3)c2=O)cc1 | i
Cc1cc2ncc3c(n2n1)CC1CCC3N1C(=O)CCc1c(C)noc1C (stereo not given) | i
CN1C(=O)C(C(=O)/C=C/c2ccc(Cl)cc2)C2CC1(C)Oc1ccccc12 (stereo not given) | i
C=CCN1CCOCC2(C1)CN(c1ncc(F)cn1)CCO2 (stereo not given) | i
C=CCOC1C2CCC1N(Cc1cccnc1OC)C2 (stereo not given) | i
CC1(C)CC(n2cnnc2)CC(C)(C)N1 | i
C/C(=C\c1csc(C)n1)[C@H]1C[C@@H]2O[C@]2(C)CCC[C@H](C)[C@H](O)[C@@H](C)C(=O)C(C)(C)[C@H](O)CC(=O)O1 | -75
O=C(N1c2ccccc2[C@@H]2CNCC[C@@H]21)C(F)(F)F | i
O=C(Nc1ccccc1)c1cc2cccnc2n(Cc2ccc(F)cc2)c1=O | i
Cc1csc(S(=O)(=O)N2CCC3(CCNCC3)C2)c1 | i
CCCCCOc1c(OC)ccc2cc(C(=O)NCc3ccc4c(c3)OCO4)c(=O)[nH]c12 | -74!
